Test results: PubChem BioAssay AID485364 (National Center for Advancing Translational Sciences (NCATS), 2010)
Hit rate of the full screen: of about 360,000 compounds, about 11,000 (3.1%) were called active. Not shown: some 4% with an inconclusive outcome. Calls come from the whole dose curve; as a rule, active = well fitted inhibition curve with a large enough effect; inconclusive = small, poorly fitted or top-dose-only effect; inactive = no such curve, though single readings can be large or run the other way. What follows is part of a selection rich in actives, with near analogues and random picks from the rest. A call without a number means that no potency is given here.
Note: nearly all actives have a fitted effect of over 60% in size.
Potency is the fitted concentration of half-maximal effect.

These compounds were tested against Schistosoma mansoni thioredoxin glutathione reductase (TGR) (UniProt Q962Y6) (assay: qHTS Assay for the Inhibitors of Schistosoma Mansoni Peroxiredoxins). Settings: purified TGR, DTNB reduction, TNB absorbance 405 nm; series mostly up to 114 µM.
Procedure, shortened: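 First, TGR (20 nM dispensed) and NADPH were mixed with compound. Second, a 15 min room-temperature incubation followed. Third, further NADPH and then DTNB were added to start the reaction. Finally, TNB absorbance was monitored kinetically.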
With `CCN(C(=O)CSc1ncn[nH]1)c1cccc2ccccc12` the Potency was “inactive”.
In the case of `CCc1cc(CNC(=O)CC2C(=O)NCCN2Cc2ccccc2C(F)(F)F)on1` (centres undefined), the Potency is reported as 35.5 µM (active).
For `COc1ccccc1CNC(=O)Cn1nc(C)c2nn(-c3ccc(Cl)cc3)c(C)c2c1=O`, the Potency was “inactive”.
With `CCOc1ccccc1NS(=O)(=O)c1c[nH]c(C(=O)OC)c1` the Potency was “inactive”.
In the case of `O=C(NCc1ccco1)c1cc2sccc2n1Cc1ccc(F)cc1`, the Potency is reported as “inactive”.
In the case of `Cc1ccccc1NC(=S)Nc1cccc([N+](=O)[O-])c1`, the Potency is reported as 44.7 µM (active).
For `COc1ccc(N2C(=O)CNC2=S)cc1`, the Potency was “inactive”.
With `O=C(CC(n1cncn1)C(Cl)(Cl)Cl)c1ccc([N+](=O)[O-])cc1` (centres undefined) the Potency was 0.282 µM (active).
In the case of `Cc1nc2nc(SCC(=O)NCc3ccco3)nn2c(C)c1Cc1ccccc1`, the Potency is reported as 20 µM (active).
`O=C(CSc1nc(=O)n(Cc2cccnc2)c2c1CCC2)Nc1ccc(F)cc1F` was tested, and the Potency was “inactive”.
With `Cc1cccc(N2CCN(C(=O)c3cc4c(=O)oc5ccccc5c4s3)CC2C)c1` (centres undefined) the Potency was “inactive”.
`CCOc1ccc(-n2c(C)nc3c(cnn3-c3ccc(C)cc3)c2=O)cc1` was tested, and the Potency was “inactive”.
In the case of `CCOc1ccc(NC(=O)c2cnn(-c3ccccc3)c2-n2cccc2)cc1`, the Potency is reported as “inactive”.
In the case of `O=C(NCc1ccco1)C1CCCN(S(=O)(=O)c2cnc[nH]2)C1` (centres undefined), the Potency is reported as “inactive”.
With `COC(=O)c1ccc(NC(=O)C(C)N2C(=O)c3ccccc3C2=O)cc1` (centres undefined) the Potency was “inactive”.
For `Cn1c2ccc(F)cc2c2nnc(NN)nc21`, the Potency was 50.1 µM (active).
In the case of `CC(=O)N1CCCc2cc(S(=O)(=O)N3CCC(C(=O)NC4CCCCC4)CC3)ccc21`, the Potency is reported as “inactive”.
With `CC(=O)NCC(O)c1ccc([N+](=O)[O-])cc1` (centres undefined) the Potency was “inactive”.
`CC1CCC(NS(=O)(=O)c2ccc3c(c2)n(C)c(=O)c(=O)n3C)CC1` (centres undefined) was tested, and the Potency was “inactive”.
For `O=c1cc(CO)oc(C(Nc2cccc([N+](=O)[O-])c2)c2ccccn2)c1O` (centres undefined), the Potency was 50.1 µM (active).
In the case of `CC(C)(C)NC(=O)CSc1nc(-c2ccc(F)cc2)cc(C(F)(F)F)n1`, the Potency is reported as “inactive”.
`CC1=NC2(CCCc3c2no[n+]3[O-])N(O)C1(C)C` (centres undefined) was tested, and the Potency was 44.7 µM (active).
With `O=C(Nc1ccc(OC(F)(F)F)cc1)C1CCCN(S(=O)(=O)c2ccc(Br)s2)C1` (centres undefined) the Potency was “inactive”.
For `CCOC(=O)c1ccc(-c2ccc(C(=O)Nc3cccnc3)o2)cc1`, the Potency was “inactive”.
In the case of `Cc1cc(NC(=O)Nc2ccccc2[N+](=O)[O-])no1`, the Potency is reported as “inactive”.
For `Cc1ccc(CCNC(=O)c2nnc(Cc3cccc(F)c3)o2)cc1`, the Potency was “inactive”.
With `CN(C)S(=O)(=O)c1ccc(N/C=C(\[N+](=O)[O-])S(=O)(=O)c2ccccc2)cc1` the Potency was 14.1 µM (active).
For `C=CCn1c(SCC(=O)Nc2ccc(NC(C)=O)cc2)nc2sc(C)c(C)c2c1=O`, the Potency was “inactive”.
`COc1ccc(Nc2cc(C(=O)NCCCN(C)c3ccccc3)c3ccccc3n2)c(OC)c1` was tested, and the Potency was “inactive”.
`CCc1cccc(NC(=O)CN(C)S(=O)(=O)c2ccc3[nH]c4c(c3c2)CCCC4)c1` was tested, and the Potency was “inactive”.
With `CC1=C(C(=O)Nc2ccccc2)C(c2ccc(C)cc2)n2nc(SCc3ccccc3C)nc2N1` (centres undefined) the Potency was “inactive”.
For `CCn1c(NC(=O)c2ccccc2)c(-c2cccs2)c(=O)c2ccccc21`, the Potency was “inactive”.
`O=C(c1ccco1)N(Cc1nc2ccccc2c(=O)[nH]1)C1CCCC1` was tested, and the Potency was “inactive”.
In the case of `O=C(O)CCC(=O)N(Cc1cccs1)Cc1cccs1`, the Potency is reported as “inactive”.
For `CCOc1ccc(CCNC(=O)c2cc3c(=O)n(C)c4ccccc4c3n2C)cc1`, the Potency was “inactive”.
`Cc1ccc(CNC(=O)C2CCCN2S(=O)(=O)c2ccc3c(c2)C(C)(C)C(=O)N3C)cc1` (centres undefined) was tested, and the Potency was “inactive”.
`Cc1ccc(C)c(N2CCN(S(=O)(=O)c3ccc4c(c3)C(C(C)C)C(=O)N4)CC2)c1` (centres undefined) was tested, and the Potency was “inactive”.
In the case of `COc1cc(-c2nc(S(=O)(=O)c3ccc(Cl)cc3)c(N(C)C)o2)cc(OC)c1OC`, the Potency is reported as 25.1 µM (active).
With `Cc1ccc(-c2cc(C(=O)NC3CCN(Cc4ccccc4)CC3)c3ccccc3n2)cc1` the Potency was “inactive”.
For `COc1ccc(N2CCN(c3cc(C)nc4nncn34)CC2)cc1`, the Potency was “inactive”.
With `CCOC(=O)c1cc2c(=O)n3ccccc3nc2n(CC2CCCO2)c1=NC(=O)c1ccccc1Br` (centres undefined) the Potency was “inactive”.
In the case of `Cc1ccc(S(=O)(=O)Cn2nnnc2CN2CCN(Cc3ccc4c(c3)OCO4)CC2)cc1`, the Potency is reported as “inactive”.
In the case of `O=C(Nc1ccc(Sc2ccc(Br)cc2)cc1)c1ccco1`, the Potency is reported as “inactive”.
In the case of `COc1ccc(NC(=O)CSc2nccn2C2CCCC2)cc1OC`, the Potency is reported as “inactive”.
With `COc1cc(C(=O)Nc2ccc(OCc3cc(=O)n4ccc(C)cc4n3)cc2)cc(OC)c1OC` the Potency was “inactive”.
In the case of `Cc1ccc(-c2csc(NC3OC(=O)c4ccccc43)n2)cc1` (centres undefined), the Potency is reported as 28.2 µM (active).
For `Cc1cc(C(=O)NC2CCCc3c2cnn3-c2cccc(C)c2C)c(C)o1` (centres undefined), the Potency was 35.5 µM (active).
With `C=CCOc1cccc(C2C(C(=O)c3ccc(C)o3)=C(O)C(=O)N2c2nnc(C)s2)c1` (centres undefined) the Potency was 28.2 µM (active).
With `Cc1cccc(C(=O)Nc2ccc(-c3nc4ncccc4o3)cc2C)c1` the Potency was “inactive”.
With `Cc1cc(NC(=O)c2cccc(Cl)c2)ccc1-c1cc2ccccc2oc1=O` the Potency was “inactive”.
With `Oc1ccccc1-c1nc(/C=C/c2ccc(F)cc2)no1` the Potency was “inactive”.
`Fc1ccc(CN2CCc3nc(Nc4ccccc4)ncc3C2)cc1F` was tested, and the Potency was “inactive”.
With `Cc1ccc2c(=O)c(C(=O)c3ccc(F)cc3)cn(CC(=O)NC3CCCCC3)c2n1` the Potency was “inactive”.
In the case of `O=C(Cn1ncc2c3ccccc3n(Cc3ccccc3)c2c1=O)NCc1ccccn1`, the Potency is reported as “inactive”.
With `COc1ccc(CCNC(=O)c2ccc(CSCc3ccc(C)cc3)o2)cc1OC` the Potency was “inactive”.
With `C/C(=N/Nc1nc(-c2ccccc2)c(CC(=O)O)s1)c1ccccc1` the Potency was 0.316 µM (active).
With `COc1ccc(NC(=O)c2ccc3nc(C(C)C)oc3c2)cc1OC` the Potency was “inactive”.
`CCN(CC(=O)Nc1c(F)cccc1F)C(=O)c1ccc(Sc2nncn2C)c([N+](=O)[O-])c1` was tested, and the Potency was “inactive”.
With `CC(C)(C)NC(=O)NCc1ccco1` the Potency was “inactive”.
For `COc1ccc(CNC(=O)COC(=O)/C=C/c2ccc(S(=O)(=O)N3CCOCC3)cc2)cc1`, the Potency was “inactive”.
In the case of `COc1ccc(CNC(=O)COCc2cc(-c3cccs3)on2)cc1OC`, the Potency is reported as “inactive”.
With `CO/N=C/c1ccc(N2CCN(C(=O)c3cccc(Cl)c3)CC2)c([N+](=O)[O-])c1` the Potency was “inactive”.
`O=C(Cc1ccc(S(=O)(=O)N2CCCC2)s1)NC1CCCCCC1` was tested, and the Potency was “inactive”.
`COc1ccc(-c2cc(-c3nc(-c4cc(OC)c(OC)c(OC)c4)no3)[nH]n2)c(OC)c1` was tested, and the Potency was “inactive”.
